# Measured values reported in PubChem BioAssay (NCI).
# Compounds without any hit were thinned out: in the full panel of roughly 83,000, 20% have a hit.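 Testing used 96-well plates and a 48-hour single-concentration exposure. Example: -40 means 40% of the starting cells died.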 Unmarked numbers belong to inactive results. Calls of active or inactive are those of the source. How the source made its calls: active means growth percent below 10; inactive means the rest.
# How the values were obtained:
# Experiment in all cases: NCI-60 one-dose screen, 48 h (100 = growth as untreated, 0 = no growth, -100 = all killed)
# Details in all cases: 10 µM unless noted
# NCI-H23 lung = test system: NCI-H23 lung
# NCI-H226 lung = test system: NCI-H226 lung
# NCI-H322M lung = test system: NCI-H322M lung
# HOP-62 NSCLC = test system: HOP-62 NSCLC
# NCI-H460 lung = test system: NCI-H460 lung
# HOP-92 NSCLC = test system: HOP-92 NSCLC
# NCI-H522 lung = test system: NCI-H522 lung
# A549/ATCC NSCLC = test system: A549/ATCC NSCLC
# 786-0 renal = test system: 786-0 renal
# COLO 205 colon = test system: COLO 205 colon
# DU-145 prostate = test system: DU-145 prostate
# K-562 leukemia = test system: K-562 leukemia
# MALME-3M melanoma = test system: MALME-3M melanoma
# MDA-MB-231 breast = test system: MDA-MB-231 breast
# RXF 393 renal = test system: RXF 393 renal
# SF-268 CNS = test system: SF-268 CNS
# SF-295 CNS = test system: SF-295 CNS
# SF-539 CNS = test system: SF-539 CNS
# UACC-257 melanoma = test system: UACC-257 melanoma
# M14 melanoma = test system: M14 melanoma
SMILES,growth (NCI-H23 lung),growth (NCI-H226 lung),growth (NCI-H322M lung),growth (HOP-62 NSCLC),growth (NCI-H460 lung),growth (HOP-92 NSCLC),growth (NCI-H522 lung),growth (A549/ATCC NSCLC),growth (786-0 renal),growth (COLO 205 colon),growth (DU-145 prostate),growth (K-562 leukemia),growth (MALME-3M melanoma),growth (MDA-MB-231 breast),growth (RXF 393 renal),growth (SF-268 CNS),growth (SF-295 CNS),growth (SF-539 CNS),growth (UACC-257 melanoma),growth (M14 melanoma)
COC(=O)[C@@H](C)C[C@H](Cc1ccccc1)NC(=O)c1nc([C@@H](C[C@H](C(C)C)N(C)C(=O)[C@@H](NC(=O)[C@H]2CCCCN2C)C(C)C)OC(C)=O)sc1C(C)C,24.6%,52.4%,38.1%,11.8%,5.54% (active),30.6%,-9.43% (active),2.6% (active),-6.11% (active),-61.5% (active),-0.426% (active),7.38% (active),57.5%,2.67% (active),23.7%,22.1%,-1.35% (active),-22.2% (active),50.7%,-26.6% (active)
O=[N+]([O-])c1ccc([Se]C2CCCCC2Cl)c([N+](=O)[O-])c1 (stereo not given),40.3%,73.5%,55.7%,7.16% (active),57.7%,53.8%,63.3%,45.5%,128%,102%,82.1%,105%,69.8%,61.7%,67.7%,14.3%,-41.3% (active),-87.3% (active),59.2%,40.2%
CC12CCC3C(C=CC4=C(N)C(=O)CCC43C)C1CCC2=O (stereo not given),74.1%,96.3%,88.4%,112%,83.8%,61.9%,76.6%,103%,89.3%,121%,62.4%,-26.9% (active),70.8%,101%,95.2%,89%,105%,82.8%,86.7%,79.5%
CC12CCC(O)CC1=CCC1C2CCC2(C)C(O)CCC12 (stereo not given),111%,90%,101%,103%,101%,85.4%,94.8%,109%,103%,106%,105%,115%,102%,105%,101%,102%,96.2%,98.9%,110%,106%
O=[N+]([O-])/C=C\c1ccc(Cl)c(Cl)c1,77%,73.8%,105%,95.6%,67.2%,59.2%,74%,57.5%,74%,41.1%,70%,11.8%,-0.637% (active),74.8%,-79.8% (active),69.2%,98.8%,65.2%,69.6%,-9.23% (active)
O=C1NC(=O)C(=Cc2cccn2CCCCCn2c3ccccc3c(=O)c3ccccc32)C(=O)N1,96.3%,99.1%,98.3%,102%,108%,90.4%,90.5%,100%,99%,114%,113%,89.1%,119%,116%,110%,102%,99.4%,102%,104%,102%
CNC(=O)Oc1ccc(N(C)C)cc1C(C)C,103%,92.6%,91.1%,99.5%,107%,100%,92.2%,94.9%,102%,115%,101%,129%,72.1%,103%,73.8%,101%,118%,89.7%,105%,97.2%
O=P(Oc1ccc(Cl)cc1)(N1CC1)N1CC1,65.4%,87.8%,99.6%,81.3%,39.3%,81.2%,66.8%,60.2%,84.5%,94.6%,54.4%,85.3%,104%,106%,73.9%,89%,66.2%,81.4%,94.8%,86.5%
NC(=S)c1cn(C2OC(CO)C(O)C2O)c2ncnc(N)c12 (stereo not given),-38.8% (active),-12.7% (active),-17% (active),-30% (active),3.97% (active),-4.97% (active),-38.6% (active),4.83% (active),-15.9% (active),-47% (active),-18.8% (active),-42.3% (active),-30.5% (active),-9.11% (active),-55.9% (active),-20.9% (active),-3.13% (active),-53.1% (active),-1.27% (active),-57.9% (active)
Cc1cc(N(CCCl)CCCl)ccc1C=Nc1ccc(-c2csc(Cc3ccccc3)n2)cc1,59.1%,54.6%,76.6%,65.1%,25.5%,47.5%,69.7%,50.7%,50.8%,74.1%,57.1%,56.8%,70.8%,83.3%,83.8%,65.6%,13.4%,49.3%,46.2%,79.8%
Fc1ccc2c(c1)c(-c1nc(-c3c[nH]c4ncccc34)cs1)cn2CCN1CCOCC1,60%,49.2%,77.2%,39.3%,59.8%,18.8%,44.5%,52.1%,71.6%,38.4%,77%,18.6%,74.2%,42.6%,61.6%,56.6%,62%,55.1%,97.2%,41.6%
COc1ccc(NC([Se])=NC23CC4CC(CC(C4)C2)C3)cc1,-23% (active),-32.7% (active),3.73% (active),-0.819% (active),-8.63% (active),-6.73% (active),-32.6% (active),-0.959% (active),-42.1% (active),-32.1% (active),2.16% (active),12.3%,-18.5% (active),-44.4% (active),-41% (active),38.5%,-23.6% (active),-6.89% (active),-45.5% (active),-6.57% (active)
CC(=O)O[C@H]1CC[C@H]2[C@@H]3CC=C4c5nc(-c6ccccc6)sc5CC[C@]4(C)[C@H]3CC[C@]12C,71.7%,95.5%,91.4%,72.1%,39.4%,102%,43.8%,57.9%,66.3%,7.45% (active),86.1%,8.09% (active),93.9%,64.2%,79.2%,78.9%,-0.49% (active),13.8%,64.6%,61.5%
COC(=O)C12CC(NC(=O)c3csc([C@@H](C[C@H](C(C)C)N(C)C(=O)[C@@H](NC(=O)[C@H]4CCCCN4C)C4CC4)OC(C)=O)n3)(C1)C2,29.4%,14.6%,45%,6.31% (active),7.21% (active),18.7%,-4.14% (active),13%,24.5%,-64.5% (active),4.38% (active),7.65% (active),70%,-0.474% (active),14.5%,21.9%,6.6% (active),-28.5% (active),42.2%,14.8%
COc1cc(C=Nc2cccc(Br)c2)ccc1N(CCCl)CCCl,72.7%,75.2%,132%,89%,21.9%,74.8%,-81.5% (active),64.9%,94.4%,78.5%,87.6%,88.4%,128%,91.2%,2.86% (active),80.3%,44.4%,67.9%,96.6%,94%
